About 83,000 compounds went through this panel and 20% of them were active in at least one assay; those are over-represented in the sample as a whole.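 Each cell line was grown in a 96-well plate and treated with one concentration of compound for 48 hours. Values below 10 were considered active.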 Unmarked numbers belong to inactive results. The source made the active and inactive calls.

In PubChem BioAssay (NCI) one finds growth data, which are given here for 14 compounds.

What all share (test): NCI-60 one-dose screen, 48 h (100 = growth as untreated, 0 = no growth, -100 = all killed)
Details in all cases: 10 µM unless noted

Assay [1] concerns SK-MEL-2 melanoma.
Assay [2] has as its system EKVX NSCLC.
The test system of assay [3] is SN12C renal.
Assay [4] relates to UO-31 renal.
Assay [5] deals with TK-10 renal.
Assay [6] relates to ACHN renal.
Assay [7] deals with CAKI-1 renal.
The subject of assay [8] is A498 renal.
For assay [9], the system named is CCRF-CEM leukemia.
Assay [10] relates to MOLT-4 leukemia.

Turning to `N/C(=N\c1nc2ccccc2s1)NC(=O)Nc1ccccc1Br`, the growth in assay [1] was -0.501% (active); in assay [2], 27.1%; in assay [3], -39.3% (active); in assay [4], 11.3%; in assay [5], -15.6% (active); in [6] it was -39.3% (active). For the same compound, the growth in [7] was -17.4% (active); in [8], 26.2%; in assay [9] it was 12.6%; in [10] it was 21.5%.
As for `COc1ccc(-c2nnc3ccc(N/N=C/c4ccc(O)cc4)nn23)cc1`, the growth in [1] was 73.2%; in [2], 37.8%; in assay [4], 30.3%; in [5], 38.9%; in assay [6], 43.5%; in [7], 21.5%. In addition, the growth is 91.9% in assay [8] and 14.1% in assay [9].
With `CN(C)c1ccnc(CNCCSC2(c3ccccc3)c3ccccc3C=Cc3ccccc32)c1`, the growth in [1] was -46.6% (active); in [2] it was -24.3% (active); in assay [4], 13.5%; in assay [5] it was 0.124% (active); in assay [6], 12.8%; in [7] it was 3.63% (active). Also, the growth is -38.8% (active) in assay [8], -2.57% (active) in assay [9] and 7.41% (active) in assay [10].
Consider `CCOC(=O)C1=C(N)N(c2ccccc2)C2=C(C(=O)CC(C)(C)C2)C1c1ccc([N+](=O)[O-])cc1` (stereo unspecified), for which the growth was 97.2% in assay [1]; 86.4% in [2]; 95.7% in assay [4]; 113% in assay [5]; 87.9% in [6]; 68.4% in [7]. The growth in [8] was 114%; in assay [9], 89.1%; in assay [10], 78.3%.
Regarding `COc1cc2oc(-c3cccc(C(=O)Nc4ccc(Cl)cc4)c3)cc(=O)c2c(OCC(=O)N[C@@H](Cc2ccccc2)C(=O)O)c1OC`, the growth is 116% in assay [1]; 107% in assay [2]; 90.8% in assay [4]; 134% in [5]; 97.2% in [6]; 91.2% in assay [7]. In addition, the growth is 102% in [8], 98.9% in assay [9] and 110% in assay [10].
With `O=c1[nH]c2ccccc2cc1CSc1cccc(Nc2nccc(-c3ccc4ccccc4c3)n2)c1`, the growth is 98.3% in assay [1]; 95.4% in assay [2]; 73.4% in assay [4]; 79.9% in [5]; 95.5% in assay [6]; 81.2% in [7]. The growth is 106% in assay [8], 46.8% in [9] and 65.9% in [10].
Take `Cc1cc(=O)oc2cc(OCCCOc3ccc(/C=C/C(=O)Nc4ccccc4N)cc3)ccc12`: the growth in assay [1] was 48.7%; in assay [2] it was 31.2%; in [4], -22.9% (active); in [5], 49.8%; in [6] it was 34.6%; in assay [7], 29.6%. In addition, the results for the growth in [8], in [9] and in [10] were 11.2%, 9.74% (active) and 12.5%, respectively.
Turning to `CCCCCCn1c(O)c(N=Nc2nc(-c3cc4ccccc4oc3=O)cs2)c2ccccc21`, the growth in assay [1] is 79.7%; in assay [2] it was 1.67% (active); in assay [4], 75.1%; in assay [5] it was 90.4%; in assay [6], 81.4%; in [7], 58.9%. The growth in assay [8] was 88%; in [9], 5.68% (active); in [10], 23.4%.
With `CCCCSc1nc(NCCc2c[nH]c3ccccc23)c(C#N)c(-c2ccc(OC)cc2)n1`, the growth was 76.6% in assay [1]; 40.1% in [2]; 59.3% in [4]; 102% in assay [5]; 66.6% in assay [6]; 53.6% in assay [7]. For the same compound, the figures for the growth in [8], in [9] and in [10] were 103%, 27.8% and 26.3%, respectively.
Take `COc1c(F)ccc(C(=O)Nc2ccc3nc(NC(=O)C4CCCN(S(=O)(=O)c5ccc(C(F)(F)F)cc5)C4)sc3c2)c1F` (stereo unspecified): the growth in assay [1] is 84.7%; in assay [2] it was 103%; in [4], 55.3%; in assay [5], 99.9%; in [6] it was 72.3%; in assay [7] it was 61.2%. Moreover, the growth was 96.7% in [8], 89.5% in [9] and 47.2% in [10].
Regarding `Cc1cc(=O)oc2cc(OCCCCOc3ccc(/C=C/C(=O)Nc4ccccc4N)cc3)ccc12`, the growth was 111% in [1]; 60.3% in [2]; 23.3% in assay [4]; 112% in [5]; 68.2% in assay [6]; 59.8% in [7]. The growth is 84.1% in [8], 10.9% in [9] and 27.8% in assay [10].
Consider `CCCCCCCCc1ccc(S(=O)(=O)Nc2ccc(CC)cc2C(=O)O)cc1`, for which the growth in assay [1] is 86.7%; in assay [2], 90.5%; in [4], 84.8%; in assay [5], 104%; in [6], 96%; in [7] it was 89%. Besides, the growth was 104% in assay [8], 77.9% in [9] and 91.1% in assay [10].
For `CCCCCCCCc1ccc(C(=O)Nc2ccc(C)cc2C(=O)O)cc1C`, the growth in assay [1] is 97.5%; in assay [2] it was 88.4%; in [4], 78.6%; in assay [5] it was 102%; in assay [6], 84.4%; in [7], 78.2%. Besides, the results for the growth in [8], in assay [9] and in [10] were 98.8%, 79.8% and 90.8%, respectively.
As to `Cc1ccc(-n2c(-c3cc4ccccc4nc3Cl)noc2=O)cc1`, the growth in assay [1] is 80.9%; in assay [2], 47.5%; in [4], 72.4%; in assay [5], 122%; in assay [6], 93.6%; in assay [7], 49.8%. Also, the growth is 137% in [8], 84.6% in [9] and 76.5% in assay [10].
